Results filed as inconclusive are left out. Where a call stands in place of a potency, no number is given. A structure can be active in one record and inactive in another. Activity calls are given as the source filed them. Calls follow the shape of the dose curve; as a rule, active = well fitted inhibition curve with a large enough effect; inconclusive = small, poorly fitted or top-dose-only effect; inactive = no such curve, though single readings can be large or run the other way.
Potency is read from the fitted curve at half-maximal effect.

The test can be described thus: Primary qHTS for inhibitors of nuclear receptor binding SET domain protein 2 (NSD2) in an RCH-ACV wild type WT cells (2C) (AID 1645877). Also: nearly all actives have a fitted effect of over 70% in size. Particulars: RCH-ACV (leukaemia line) NSD2 WT (2C) viability, CellTiter-Glo, 72 h; series mostly up to 44.9 µM. An excerpt: Assay Provider: Jonathan D. Licht, MD
University of Florida College of Medicine, Gainesville, FL
Mutations in epigenetic regulators are common in relapsed pediatric acute lymphoblastic leukemia (ALL). Here, we uncovered the mechanism underlying the relapse of ALL driven by an activating mutation of the NSD2 histone methyltransferase (p.E1099K). […] Correction of this mutation restored glucocorticoid sensitivity. The transcriptional response to glucocorticoids was blocked in NSD2 mutant cells due to depressed glucocorticoid receptor (GR) levels and the failure of glucocorticoids to autoactivate GR expression. […] Pre-treatment of NSD2 p.E1099K cell lines and PDX samples with PRC2 inhibitors reversed glucocorticoid resistance in vitro and in vivo.
High-throughput drug screening of isogenic RCH-ACV cell lines was performed at the National Center for Advancing Translational Science (NCATS), National Institutes of Health as previously described (1). Briefly, isogenic RCH-ACV NSD2 p.E1099K mutant (9B) and WT cells (2C) were plated at 500 cells/well in a 1536-well plate with a 72-hour incubation with compounds prior to addition of CellTiter-Glo to assess cell viability. NCATS libraries screened include: NPC, MIPE 5.0, Kinase and NPACT. To determine compound activity in the qHTS assay, the concentration-response data for each sample was plotted and modeled by a four-parameter logistic fit yielding IC50 and efficacy (maximal response) values. The area under the curve (AUC) of the dose-response curve ensures both efficacy (magnitude of cell killing) and potency (concentration that elicits cell killing) are accounted for in the analysis of activity.
1. Tobie D Lee, Olivia W Lee, Kyle R Brimacombe, Lu Chen, Rajarshi Guha, Sabrina Lusvarghi, Bethilehem G Tebase, Carleen Klumpp-Thomas, Robert W Robey, Suresh V Ambudkar, Min Shen, Michael M Gottesman, Matthew D Hall. A High-Throughput Screen of a Library of Therapeutics Identifies Cytotoxic Substrates of P-glycoprotein. Mol Pharmacol. 2019, Nov;96(5):629-640.
In the case of `CCOc1ncc(F)c(=O)[nH]1`, the Potency entry is “inactive”. The value for `CCCOc1ccc2c(c1)CC[C@@H]1[C@@H]2CC[C@]2(C)C(OC)CC[C@@H]12` (stereo not given in full) was “inactive”; that for `Nc1ccc(C(=O)OCC(O)CO)cc1` (stereo not given) was “inactive”; that for `C[C@@H]1CCC[C@H](C)N1CCCC(O)(c1ccccc1)c1ccccn1` (stereo not given in full) was “inactive”.

`O=C1Nc2ccccc2C1(c1ccc(O)cc1)c1ccc(O)cc1`: the Potency was 16.8 µM (active).

For `CCC(C(=O)NC(=O)NC(C)=O)c1ccccc1` (stereo not given), the Potency result was “inactive”. The value for `CC(=O)/C=C/C=C1/C2CCC(C2)C1(C)C` (stereo not given) was “inactive”; that for `C[N+](C)(CCOc1ccccc1)Cc1cccs1` was 26.6 µM (active). In the case of `CCOC(=O)NNc1nncc2ccccc12` it was “inactive”; in that of `O=C1CC2(CCCC2)CC(=O)N1CCNCC1COc2ccccc2O1` (stereo not given), “inactive”; in that of `Cc1cc(O)c2c(O)c3c(O)cccc3cc2c1`, “inactive”.

On to `CCCCN(CCN(CCCC)C(=O)N1CCOCC1)C(=O)N1CCOCC1`, for which the Potency entry was “inactive”.

With `CCOC(=O)CN1CCCC1=O`, the Potency entry was “inactive”. In the case of `O=C(NO)c1ccccc1` it was 25.9 µM (active); in that of `COC(=O)c1cc(S(N)(=O)=O)ccc1OC`, “inactive”.

`CN=C(N)NC(=O)Nc1c(C)cccc1C`: the Potency result is “inactive”. The value for `O=[N+]([O-])c1nccn1CO[C@@H](CO)[C@H](O)CO` was “inactive”; that for `Oc1ccccc1-c1nnco1` was “inactive”. The value for `CC(=O)Nc1ccn(C2COC(COC(=O)c3ccccc3)O2)c(=O)n1` (stereo not given) was 5.31 µM (active); that for `CN1CCCN=C1/C=C/c1cccs1` was “inactive”; that for `Nc1ncnc2c1ncn2Cc1c(F)cccc1Cl` was “inactive”.

As for `CC(NC(CCc1ccccc1)C(=O)O)C(=O)N1C(=O)N(C)CC1C(=O)O` (stereo not given), the Potency entry is “inactive”. For the compound `CC(C)C(C)(C)C(C)(C)C(C)(C)S`, the Potency result is “inactive”. In the case of `CCN1C(=O)c2ccccc2C1Nc1ccc(OCCN2CCCCC2)cc1` (stereo not given) it was “inactive”; in that of `CC(=O)OCC(=O)[C@@]1(O)CCC2C3CCC4=CC(=O)CC[C@]4(C)C3[C@@H](O)C[C@@]21C` (stereo not given in full), 0.15 µM (active); in that of `CC[C@@]1(O)C(=O)OCc2c1cc1n(c2=O)Cc2c-1nc1ccccc1c2/C=N/OC(C)(C)C`, “inactive”. Regarding `CC(C)CCCC(C)NCCC(C)C` (stereo not given), the Potency result was “inactive”. With `C[N+]1(CC2COC(c3ccccc3)(c3ccccc3)O2)CCCCC1` (stereo not given), the Potency is 2.59 µM (active). The value for `Nc1c2ccccc2nc2ccccc12` was 4.22 µM (active); that for `O=C1NC2CCCCN2C12CCN(CCCN1c3ccccc3CCc3ccc(Cl)cc31)CC2` (stereo not given) was 21.1 µM (active). In the case of `Cc1ncc(CO)c(CO)c1O` it was “inactive”; in that of `C[C@@]12CCC[C@H]1[C@@H]1CC[C@H]3C[C@@H](O)CC[C@]3(C)[C@H]1CC2`, “inactive”. Turning to `OCc1c[nH]c2ccccc12`, the Potency is 24.3 µM (active).

With `CC(NCCC(c1ccccc1)c1ccccc1)c1ccccc1` (stereo not given), the Potency was 18.8 µM (active). The value for `O=C1CCCc2c(O)cccc21` was “inactive”; that for `C=CCOc1cc(Cl)ccc1C(=O)NCCN(CC)CC` was “inactive”.

As to `CC(CCc1ccc2c(c1)OCO2)NN` (stereo not given), the Potency result was “inactive”. In the case of `CC(C)(C)C(=O)OCOC(=O)C1N2C(=O)CC2S(=O)(=O)C1(C)C` (stereo not given), the Potency entry is “inactive”. With `CC(=O)[C@H]1CC[C@H]2[C@@H]3C=CC4=CC(=O)CC[C@@]4(C)[C@@H]3CC[C@]12C`, the Potency is 23.7 µM (active) and inactive.

Consider `CC(C)NC(=O)c1ccc(C=O)cc1`, for which the Potency result was “inactive”.
